The list is not random: actives were taken first. Their share in the collection is about 3.8%.
HepG2 tox: kills HepG2 cells in TGF-b inhibitor counter-screen. HepG2 CAGA-GFP viability, ATP luminescence, 18 h. Potency, µM (titrated, usually from 46.1 µM), inactives show top-dose activity change, negative = cytotoxicity, actives largely listed as cytotoxic. 0.76% of 410,000 active
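HepG2 CAGA-GFP cells (1000/well, DMEM with 1% FBS) received compound, then TGF-beta at 500 pg/mL final, and were incubated 18 hours at 37 degrees C. Viability was read by CellTiter-Glo luminescence. Media-only wells were set as complete cell-killing and DMSO as no toxicity.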
ATXN2 expr inh: ATXN2 expression inhibition. HEK-293 ATXN2-luciferase reporter, luminescence, 24 h. Potency, µM (series often up to 57 µM), for the others: at the top dose activity change, negative = inhibition, actives largely listed as inhibitors. 0.72% of 360,000 active; also: % is scaled to controls: 0 for no effect and ±100 for the full control effect; nearly all actives have a fitted effect of over 55% in size
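qHTS (up to 57 uM final) was run with 24 h compound exposure of reporter cells at 37 °C. Each well was multiplexed: SteadyGlo luminescence measured ATXN2-luciferase expression after a fluorogenic Gly-Phe-AFC viability readout (25 uM final).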
ATXN viability: viability counter-screen for ATXN expression inhibitors; S2 cells (HEK-293 line with an ATXN2-luciferase reporter) viability, CellTiter-Fluor protease fluorescence, 24 h; Potency, µM (top dose mostly 56.7 µM), most hits filed as cytotoxic; 0.49% of 400,000 active; also: nearly all actives have a fitted effect of over 40% in size
HT1080-NT tox: kills 2HG-producing HT-1080-NT fibrosarcoma cells | HT-1080-NT fibrosarcoma viability, CellTiter-Glo ATP luminescence, 48 h | AID 686970 | 1.6% of 360,000 active | Potency, µM (highest dose often 46.1 µM), inactives show at the highest dose activity, negative = less viability, most hits filed as cytotoxic;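 also: NT is the 2HG producing partner of a matched IDH1 knockdown line; 0% = DMSO-treated cells and -100% = media-only wells without cells; nearly all actives have a fitted effect of over 55% in size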
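Fibrosarcoma NT cells, 750 per well in 5% FBS RPMI, were exposed to compound for 48 hours. Viability: CellTiter-Glo luminescence.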
HT1080 IDH1KD tx: HT-1080 IDH1 knockdown cell toxicity (counter line); Potency, µM (doses to about 46.1 µM), for the others: at the highest dose activity, negative = toxicity, actives largely listed as cytotoxic; HT-1080 IDH1 knockdown viability, ATP luminescence, 48 h; 2% of 360,000 active; AID 686971;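 also: 0% = DMSO wells and -100% = cell-free medium wells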
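Cytotoxicity counter-line: IDH1KD HT-1080, 48 h, CellTiter-Glo. Curves classed by r2, magnitude and activity.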
TGFb inhibitor: inhibitors of TGF-b signaling; 1.2% of 410,000 active; AID 588855; Potency, µM (highest dose often 46.1 µM), for inactives: at the top dose activity, negative = inhibition, most hits filed as inhibitors; HepG2 CAGA-GFP TGF-b/SMAD3 reporter, GFP fluorescence, 18 h; TGF-beta stimulated, 500 pg/mL final; also: % is scaled to controls: 0 for no effect and ±100 for the full control effect; nearly all actives have a fitted effect of over 65% in size
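HEPG2 CAGA-GFP reporter cells (1000/well, DMEM with 1% FBS) received compounds, then recombinant TGF-beta at 500 pg/mL final for 18 hours at 37 degrees C. Per-cell GFP summed per well was normalised to unstimulated and stimulated DMSO controls before curve fitting.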
* hit, by the source's call; i = inactive; ? = inconclusive; . = no result shown. Calls follow the shape of the dose curve; as a rule, active = well fitted curve in the direction sought with a large enough effect; inconclusive = small, poorly fitted or top-dose-only effect, or another doubt; inactive = no such curve, though single readings can be large; an effect the other way counts as inactive or inconclusive. Potency is read from the fitted curve at half-maximal effect.

SMILES	HepG2 tox	ATXN2 expr inh	ATXN viability	HT1080-NT tox	HT1080 IDH1KD tx	TGFb inhibitor
COc1ccccc1NC(=O)CSc1nnc(NC(=O)C2CC2)s1	-14%	-5%	i	0%	-12%	-5%
COc1ccc(CN2CCCC(c3nc(-c4ccncc4)ncc3-c3ccccc3)C2)cc1OC (stereo not drawn)	.	.	i	.	.	.
COc1cc(C(=O)OCC(C)=O)ccc1OCc1c(C)noc1C	2%	-34%	i	?	18µM*	-4%
COc1ccc(S(=O)(=O)N(CC(=O)Nc2ccc(F)c(Cl)c2)c2ccc(C)cc2)cc1OC	-37%	-19%	?	.	.	-17%
Cc1cc(/C=C/c2nc3ccccc3s2)ccc1N(C)C	-34%	.	.	.	.	?
COc1ccc(-c2cnc3c(NC(C)=O)cc(-c4ccccc4CN(C)C)cn23)cc1OC	-31%	-1%	i	?	?	29%
COc1ccc(CCNC2CCc3ccccc3C2)cc1 (stereo not drawn)	-29%	.	.	-11%	-14%	-10%
O=C(c1cn(Cc2ccccc2)nc1-c1ccccc1)N1CCN(c2ccccn2)CC1	-23%	-6%	i	?	16µM*	-12%
CC(C)(C)CNc1cc(N2CCCC2)ccc1[N+](=O)[O-]	-2%	3%	i	4%	4%	-1%
CCOC(=O)c1c(-c2ccccc2)oc2ccc(OC(C)C(=O)O)cc12 (stereo not drawn)	15%	-12%	i	0%	-6%	0%
Cc1ccc(-n2c(O)c(/C=N/Nc3ccc(S(=O)(=O)N4CCOCC4)cc3[N+](=O)[O-])c3ccccc3c2=O)c(C)c1	-47%	?	?	12µM*	?	?
COc1ccc2ccccc2c1-c1sc(Nc2ccccc2)n[n+]1-c1ccc(F)cc1	11µM*	28µM*	28µM*	?	?	?
CC(/C=C/c1ccc(N(C)C)cc1)=N/N=C1/NC(=O)CC(C(=O)Nc2ccc(Cl)cc2)S1 (stereo not drawn)	-38%	26%	?	?	16µM*	10µM*
Cc1ccc(-n2[nH]c(C)c(/C=N/NC(=O)c3ccc(O)cc3O)c2=O)cc1	-51%	?	i	2.1µM*	10µM*	-9%
CCOC(=O)C1CCC(CN(Cc2ccc(OC)cc2)S(=O)(=O)c2ccc(F)c(C(=O)Nc3c(C)cccc3C)c2)CC1 (stereo not drawn)	-7%	-6%	i	.	.	-6%
Cc1cc(C)c2ccccc2n1	-6%	.	.	.	.	-2%
COc1ccc(C2=NOC(C(=O)NCc3cccs3)C2)cc1OC (stereo not drawn)	1%	-12%	?	?	6.5µM*	0%
CCOc1ccc(C2CC(=O)Nc3c2c(=O)[nH]c2ncnn32)cc1 (stereo not drawn)	-4%	10%	i	.	.	7%
COc1ccc(OC)c(-c2ccnc(-n3ncc(C(=O)N(C)CCO)c3C3CC3)n2)c1	.	.	i	.	.	.
Cc1ccc(C)c(N(CC(=O)NC2CCCC2)C(=O)c2oc(C(C)(C)C)cc2C)c1	22µM*	?	?	?	?	?
COc1cc(OC)c(OC)cc1/C=C/c1ccc2ccccc2n1	-16%	.	.	.	.	1%
O=C(NCc1cccnc1)/C(=C/c1ccc(-c2ccc(Cl)cc2)o1)S(=O)(=O)c1ccccc1	4.5µM*	13µM*	.	6.3µM*	5.6µM*	?

Screening results from PubChem BioAssay.
